PubChem BioAssay (Tox21)
Inconclusive results are not listed. Entries that show only a call come without a potency. The source holds several records for some structures; these can differ, active in one and inactive in another. Calls of active or inactive are those of the source. Calls come from the whole dose curve; as a rule, active = well fitted curve in the direction sought with a large enough effect in the repeat runs; inconclusive = weak or mixed curves; inactive = no such curve, though single readings can be large; an effect the other way counts as inactive or inconclusive.

Experiments:
[1] = A CellTox Green Cytotoxicity Assay to monitor cytotoxicity in HEK293 cells - 32 hour (AID 1224881); note: nearly all actives have a fitted effect of over 40% in size; note: potency is the fitted concentration of half-maximal effect
Summary of the method: (§1)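 Each value comes from one timepoint of a single continuous run in which HEK293 cells with CellTox Green were exposed to compound for up to 40 h at 37 C, dye fluorescence rising with cell death.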

[2] = A CellTox Green Cytotoxicity Assay to monitor cytotoxicity in HepG2 cells - 0 hour (AID 1224882); note: nearly all actives have a fitted effect of over 35% in size; note: potency is the fitted concentration of half-maximal effect
Summary of the method: (§2)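 Continuous culture of HepG2 cells with a membrane-impermeant DNA dye; rising fluorescence marks dead cells. Compound exposure lasted up to 40 h at 37 C, with reads every 8 h from 0 h.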

[3] = A CellTox Green Cytotoxicity Assay to monitor cytotoxicity in HepG2 cells - 32 hour (AID 1224883); note: nearly all actives have a fitted effect of over 50% in size; note: potency is the fitted concentration of half-maximal effect
Summary of the method: as §2

[4] = A CellTox Green Cytotoxicity Assay to monitor cytotoxicity in HEK293 cells - 8 hour (AID 1224884); note: nearly all actives have a fitted effect of over 35% in size; note: potency is the fitted concentration of half-maximal effect
Summary of the method: as §1

[5] = qHTS RealTime-Glo MT Cell Viability Assay in HepG2 cells - 16 hour (AID 1224885); note: nearly all actives have a fitted effect of over 50% in size; note: potency is the fitted concentration of half-maximal effect
Summary of the method: (§3)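 HepG2 cells were seeded at 600 cells/well together with NanoLuc luciferase and a cell-permeant prosubstrate, preincubated 5 h at 37 C/5% CO2, then pin-dosed with compounds in DMSO. Nonlytic luminescence from viable cells was read at each time point.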

[6] = qHTS RealTime-Glo MT Cell Viability Assay in HEK293 cells - 24 hour (AID 1224886); note: nearly all actives have a fitted effect of over 50% in size; note: potency is the fitted concentration of half-maximal effect; for activity change, negative = cytotoxicity: top concentration of the series differs between compounds
Summary of the method: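 HEK293 cells were seeded at 600 cells/well together with NanoLuc luciferase and cell-permeant prosubstrate, preincubated 5 h at 37 C/5% CO2, then given compound in DMSO by pintool. Luminescence from viable-cell prosubstrate reduction was read repeatedly over 40 h.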

[7] = qHTS RealTime-Glo MT Cell Viability Assay in HEK293 cells - 8 hour (AID 1224887); note: nearly all actives have a fitted effect of over 50% in size; note: potency is the fitted concentration of half-maximal effect; for activity change, negative = cytotoxicity: top concentration of the series differs between compounds
Summary of the method: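 qHTS format; HEK293 cells with NanoLuc/prosubstrate reagent, 37 C/5% CO2 for 5 h pre-dosing; compounds 23 nL in DMSO; luminescence at each time point reflects viable cells.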

[8] = A CellTox Green Cytotoxicity Assay to monitor cytotoxicity in HEK293 cells - 16 hour (AID 1224888); note: nearly all actives have a fitted effect of over 35% in size; note: potency is the fitted concentration of half-maximal effect
Summary of the method: as §1

[9] = qHTS RealTime-Glo MT Cell Viability Assay in HepG2 cells - 0 hour (AID 1224889); note: nearly all actives have a fitted effect of over 50% in size
Summary of the method: as §3

[10] = A CellTox Green Cytotoxicity Assay to monitor cytotoxicity in HepG2 cells - 8 hour (AID 1224890); note: nearly all actives have a fitted effect of over 45% in size; note: potency is the fitted concentration of half-maximal effect
Summary of the method: as §2

| Structure (SMILES) | Potency [1] | Potency [2] | Potency [3] | Potency [4] | Potency [5] | Potency [6] | Potency [7] | Potency [8] | Potency [9] | Potency [10] | cytotoxicity [2] | cytotoxicity increase [4] | activity change, negative = cytotoxicity [9] |
| --- | --- | --- | --- | --- | --- | --- | --- | --- | --- | --- | --- | --- | --- |
| CC(C)(C)C(=O)OCOC(=O)C1N2C(=O)CC2S(=O)(=O)C1(C)C (stereo not drawn) | inactive | inactive | inactive | inactive | inactive | inactive | inactive | inactive | inactive |  |  |  |  |
| CC(C)(C)C(=O)OCOC(=O)[C@@H]1N2C(=O)[C@@H](NC(=O)[C@H](N)c3ccccc3)[C@H]2SC1(C)C | inactive | inactive | inactive | inactive | inactive | inactive | inactive | inactive | inactive | inactive |  |  |  |
| CNC(=O)c1ccccc1 | inactive | inactive | inactive | inactive | inactive | inactive | inactive | inactive | inactive | inactive |  |  |  |
| CO[Si](CCCNc1ccccc1)(OC)OC | inactive | inactive | inactive | inactive | inactive | inactive | inactive | inactive | inactive | inactive |  |  |  |
| CC[C@H]1O[C@]2(CC[C@@H]1C)C[C@@H]1C[C@@H](C/C=C(\C)C[C@@H](C)/C=C/C=C3\CO[C@@H]4[C@H](O)C(C)=C[C@@H](C(=O)O1)[C@]34O)O2 | 48.5 µM (active) | inactive | 27.3 µM (active) | inactive | 43.3 µM (active) | 34.4 µM (active) | 43.3 µM (active) | 48.5 µM (active) | inactive | 48.5 µM (active) |  |  |  |
| N=C1N=C(N)c2cc3ccccc3cc21 | 54.9 µM (active) | inactive | 33.4 µM (active) | 54.9 µM (active) | 38.9 µM (active) | 24.5 µM (active) | 43.6 µM (active) | 54.9 µM (active) | inactive |  |  |  |  |
| O=[N+]([O-])c1ccccc1Nc1ccccc1 | inactive | inactive | inactive | inactive | inactive | inactive | inactive | inactive | inactive | inactive |  |  |  |
| C/C=C(\C)C(=O)OCc1ccccc1 | inactive | inactive | inactive | inactive | inactive | inactive | inactive | inactive | inactive | inactive |  |  |  |
| c1ccc(CSCc2ccccc2)cc1 | inactive | inactive | inactive | inactive | inactive | inactive | inactive | inactive | inactive | inactive |  |  |  |
| CCN(C(=O)c1cc(C)cc(OC[C@H](C)Nc2ccncc2)c1)C(C)C | inactive | inactive | inactive | inactive | inactive | inactive | inactive | inactive | inactive | inactive |  |  |  |
| O=C(Nc1ccc(Oc2ccc(Cl)cc2)c(Cl)c1)c1cc(I)cc(I)c1O | inactive | inactive | inactive | inactive | inactive | inactive | inactive | inactive | inactive | inactive |  |  |  |
| CCCCCCCCCCCCCC[P+](CCCC)(CCCC)CCCC (tested in a mixture with another compound) | 15.6 µM (active) | inactive | 15.6 µM (active) | 19.6 µM (active) | 19.6 µM (active) | 1.96 µM (active) | 15.6 µM (active) | 17.5 µM (active) | inactive | 22 µM (active) |  |  |  |
| O=C(O)c1c(Cl)cccc1Cl | inactive | inactive | inactive | inactive | inactive | inactive | inactive | inactive | inactive | inactive |  |  |  |
| O=c1c(-c2ccccc2)c1-c1ccccc1 | 5.35 µM (active) | inactive | 9.52 µM (active) | inactive | 19 µM (active) | 13.4 µM (active) | 16.9 µM (active) | inactive | inactive | inactive |  |  |  |
| CCCCN(CCCC)C(=O)N(CCCC)CCCC | inactive | inactive | inactive | inactive | inactive | inactive | inactive | inactive | inactive | inactive |  |  |  |
| CC(=O)SC[C@@H](Cc1ccccc1)C(=O)NCC(=O)OCc1ccccc1 | inactive | inactive | inactive | inactive | inactive | inactive | inactive | inactive | inactive | inactive |  |  |  |
| C1CCCC1 | inactive | inactive | inactive | inactive | inactive | inactive | inactive | inactive | inactive | inactive |  |  |  |
| Cc1cccc(S(=O)(=O)O)c1C | inactive | inactive | inactive | inactive | inactive | inactive | inactive | inactive | inactive | inactive |  |  |  |
| OC1(c2ccc(Cl)c(C(F)(F)F)c2)CCN(CCCC(c2ccc(F)cc2)c2ccc(F)cc2)CC1 | 23.9 µM (active) | inactive | 8.49 µM (active) | 21.3 µM (active) | 10.7 µM (active) | 9.52 µM (active) | 19 µM (active) | 23.9 µM (active) | inactive | 19 µM (active) |  |  |  |
| C[n+]1cc2c3c(ccc2c2ccc4cc5c(cc4c21)OCO5)OCO3 | 0.465 µM (active) |  | 0.585 µM (active) |  | 0.827 µM (active) | 0.585 µM (active) | 0.465 µM (active) | 4.65 µM (active) |  | 0.737 µM (active) | -26.7% [at 15.8 µM] (inactive) | 16.5% [at 15.8 µM] (inactive) | -1.39% [at 15.8 µM] (inactive) |

| Structure (SMILES) | Potency [1] | Potency [2] | Potency [3] | Potency [4] | Potency [5] | Potency [6] | Potency [7] | Potency [8] | Potency [9] | Potency [10] | cytotoxicity [2] | cytotoxicity increase [4] | activity change, negative = cytotoxicity [9] |
| --- | --- | --- | --- | --- | --- | --- | --- | --- | --- | --- | --- | --- | --- |
| Nc1ccc2cc(S(=O)(=O)O)cc(O)c2c1N=Nc1ccccc1C(F)(F)F | inactive | inactive | inactive | inactive | inactive | inactive | inactive | inactive | inactive | inactive |  |  |  |
| CCCCCCCCCCC=O | inactive | inactive | inactive | inactive | inactive | inactive | inactive | inactive | inactive | inactive |  |  |  |
| Cc1cc(O)c(C(C)(C)C)cc1C(C)(C)C | 24.5 µM (active) | inactive | 24.5 µM (active) | 19.5 µM (active) | 43.6 µM (active) | 19.5 µM (active) | 13.8 µM (active) | 34.7 µM (active) | inactive | 24.5 µM (active) |  |  |  |
| CN(C)[C@@H]1C(=O)C(C(N)=O)=C(O)[C@@]2(O)C(=O)C3=C(O)c4c(O)cccc4C[C@H]3C[C@@H]12 | inactive | inactive | inactive | inactive | inactive | inactive | inactive | inactive | inactive | inactive |  |  |  |
| Clc1ccc2n[nH]nc2c1 | inactive | inactive | inactive | inactive | inactive | inactive | inactive | inactive | inactive | inactive |  |  |  |
| COc1cc(-c2ccc(N=C=O)c(OC)c2)ccc1N=C=O | inactive | inactive | inactive | inactive | inactive | inactive | inactive | inactive | inactive | inactive |  |  |  |
| CC(C)(C)c1ccc(C(=O)O)cc1 | inactive | inactive | inactive | inactive | inactive | inactive | inactive | inactive | inactive | inactive |  |  |  |
| CC(=O)OCC(C)OC(C)=O (stereo not drawn) | inactive | inactive | inactive | inactive | inactive | inactive | inactive | inactive | inactive | inactive |  |  |  |
| CN(C)CCCOC1(Cc2ccccc2)CCCCCC1 | inactive | inactive | inactive | inactive | inactive | inactive | inactive | inactive | inactive | inactive |  |  |  |
| CCCCCCCCCCCCCCCC[N+](C)(C)CCN(Cc1ccc(OC)cc1)c1ncccn1 | 9.52 µM (active) | inactive | 6.74 µM (active) | 19 µM (active) | 8.49 µM (active) | 1.07 µM (active) | 2.13 µM (active) | 19 µM (active) | inactive | 19 µM (active) |  |  |  |
| CNc1ccc(O)cc1 | 12.3 µM (active) | inactive | 54.8 µM (active) | inactive | 48.9 µM (active) | 12.3 µM (active) | 15.5 µM (active) | inactive |  |  |  |  |  |
| Cc1cccc(CN2CCN(C(c3ccccc3)c3ccc(Cl)cc3)CC2)c1 (stereo not drawn) | inactive | inactive | inactive | inactive | inactive | inactive | inactive | inactive | inactive | inactive |  |  |  |
| Clc1ccc(C(Cn2ccnc2)OCc2ccc(Sc3ccccc3)cc2)c(Cl)c1 (stereo not drawn) | inactive | inactive | inactive | inactive | inactive | inactive | inactive | inactive | inactive | inactive |  |  |  |
| NC(=O)NS(=O)(=O)c1ccc(N)cc1 | inactive | inactive | inactive | inactive | inactive | inactive | inactive | inactive | inactive | inactive |  |  |  |
| COC(=O)C1=C(C)NC(C)=C(C(=O)OCCc2ccc(N3CCN(C(c4ccccc4)c4ccccc4)CC3)cc2)C1c1cccc([N+](=O)[O-])c1 (stereo not drawn) | inactive | inactive | inactive | inactive | inactive | inactive | inactive | inactive | inactive | inactive |  |  |  |
| CC[C@H](c1ccc(O)cc1)[C@@H](CC)c1ccc(O)cc1 | 38.9 µM (active) and inactive | inactive | 43.6 µM (active) | inactive | inactive | 24.5 µM (active) | inactive | inactive | inactive | 54.9 µM (active) and inactive |  |  |  |
| CCCCc1oc2ccc(NS(C)(=O)=O)cc2c1C(=O)c1ccc(OCCCN(CCCC)CCCC)cc1 | 21.3 µM (active) | inactive | 19 µM (active) | 23.9 µM (active) | 19 µM (active) | 10.7 µM (active) | 19 µM (active) | 23.9 µM (active) |  | 23.9 µM (active) |  |  |  |
| CCCCN1C(=O)[C@@H]([C@H](O)C2CCCCC2)NC(=O)C12CCN(Cc1ccc(Oc3ccc(C(=O)O)cc3)cc1)CC2 | inactive | inactive | inactive | inactive | inactive | inactive | inactive | inactive |  | inactive |  |  |  |
| CSc1cnc(C)cn1 | 89.4 µM (active) | 56.4 µM (active) | 63.3 µM (active) | 63.3 µM (active) | inactive | inactive | inactive |  | inactive | 56.4 µM (active) |  |  |  |
| CSc1ccc(/C=C2/C(C)=C(CC(=O)O)c3cc(F)ccc32)cc1 | inactive | inactive | inactive | inactive | inactive | inactive | inactive | inactive | inactive | inactive |  |  |  |
